Screens (PubChem BioAssay)
This is a sample that favours compounds with a hit; in the whole collection about 19% have one here.
DT40 TDP1 no CPT – qHTS for Inhibitors of human tyrosyl-DNA phosphodiesterase 1 (TDP1): qHTS in cells in absence of CPT | DT40 Tdp1-/- hTDP1 cells, no CPT, ATP luminescence, 48 h | Potency, µM (series often up to 46.2 µM), without a hit: at the top dose activity change, negative = growth inhibition, hits mostly inhibitors | hit rate 15% among 420,000 | AID 686978, 2013; further: potency means the concentration at half of the fitted maximal effect; on the % scale 0 is the no-effect control and ±100 the full control effect; nearly all actives have a fitted effect of over 55% in size
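Chicken DT40 Tdp1-/- cells complemented with human TDP1, screened without camptothecin (DMSO vehicle only), 400 cells/well. Compounds pin-transferred, cells incubated at 37 °C for at least 48 hr. Growth read as ATP-dependent luminescence (CellTiter-Glo, 30 min at RT).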
TGFb SMAD3 inh – blocks TGF-b signaling | hit rate 1.2% among 410,000 | HepG2 CAGA-GFP TGF-b/SMAD3 reporter, GFP fluorescence, 18 h; TGF-beta stimulated, 500 pg/mL final | AID 588855 | Potency, µM (highest dose often 46.1 µM), for the others: at the top dose activity, negative = inhibition, most hits filed as inhibitors; further: potency means the concentration at half of the fitted maximal effect; on the % scale 0 is the no-effect control and ±100 the full control effect; nearly all actives have a fitted effect of over 65% in size
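First, reporter cells (HEPG2 CAGA-GFP) rested 2 h at 37 degrees C. Next, compounds were pinned in and TGF-beta added to 500 pg/mL final. After 18 h, GFP was imaged per cell and summed per well.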
IL1B secr inh – inhibitors of inflammasome signaling (IL-1 beta secretion); THP-1 LPS/ATP IL-1B secretion, AlphaLISA, 16 h; stronger effect = lower value; activity change, % at 57.5 µM; hit rate 4.7% among 360,000; in the data active means activity change below about -50%; inconclusive means mostly about -30% to -49%; further: on the % scale 0 is the no-effect control and ±100 the full control effect
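THP-1 cells pretreated 1 hr with compounds (up to 57.5 uM final), then stimulated with LPS (250 ng/mL final) plus ATP (1.25 mM final); secreted IL-1B measured by AlphaLISA after 16 hr, decreased signal indicating inhibition.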
HepG2 tox – HepG2 cytotoxicity, counter-screen for TGF-b inhibitors; Potency, µM (series often up to 46.1 µM), for the others: top-dose activity change, negative = cytotoxicity, most hits filed as cytotoxic; HepG2 CAGA-GFP viability, ATP luminescence, 18 h; hit rate 0.76% among 410,000; AID 588856; further: potency means the concentration at half of the fitted maximal effect
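CellTiter-Glo luminescence gave cytotoxicity after 18 hours at 37 degrees C. The cells were HepG2 CAGA-GFP in 1% FBS DMEM, stimulated with 500 pg/mL TGF-beta after compound addition. %Activity was normalised to no-cell wells (complete cell-killing) and DMSO (no toxicity), and curves were fitted and classified.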
ASM inhibitor – human S-ASM enzyme inhibition. P17405. placental ASM, HMU-PC fluorogenic substrate, 60 min. Potency, µM (top dose mostly 57.5 µM), for inactives: at the top dose activity change, negative = inhibition, hits mostly inhibitors. hit rate 0.006% among 340,000; further: potency means the concentration at half of the fitted maximal effect
Target sequence (P17405 47-631 limits assumed): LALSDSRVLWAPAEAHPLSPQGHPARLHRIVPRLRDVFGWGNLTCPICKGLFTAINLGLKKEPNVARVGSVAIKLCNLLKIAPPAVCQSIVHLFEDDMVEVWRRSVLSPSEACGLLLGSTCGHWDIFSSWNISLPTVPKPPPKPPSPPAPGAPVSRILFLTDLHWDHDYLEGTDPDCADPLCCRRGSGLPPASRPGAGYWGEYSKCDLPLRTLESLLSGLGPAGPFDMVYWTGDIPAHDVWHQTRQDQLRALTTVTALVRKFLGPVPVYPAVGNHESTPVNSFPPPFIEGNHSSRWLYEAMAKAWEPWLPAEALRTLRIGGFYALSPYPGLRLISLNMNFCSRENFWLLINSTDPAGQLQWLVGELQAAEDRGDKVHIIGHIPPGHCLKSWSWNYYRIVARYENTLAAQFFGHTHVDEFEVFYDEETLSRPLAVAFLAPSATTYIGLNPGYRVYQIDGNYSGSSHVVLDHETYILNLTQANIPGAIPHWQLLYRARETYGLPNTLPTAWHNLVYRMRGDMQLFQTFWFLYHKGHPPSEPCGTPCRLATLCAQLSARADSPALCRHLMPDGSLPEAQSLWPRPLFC
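Steps: dispense placental human ASM, pin compound, wait 10 min at room temperature, add HMU-PC0 substrate at 9 uM final, incubate 60 min at 37 °C, add stop solution raising pH to 10, read fluorescence.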
TDP1 cell CPT – growth inhibition of DT40 Tdp1-/-;hTDP1 cells with camptothecin (screen for TDP1 inhibitors). chicken DT40 Tdp1-/-;hTDP1 cells + 20 nM CPT, ATP luminescence, 48 h. Potency, µM (doses to about 46.2 µM), without a hit: at the highest dose activity change, negative = growth inhibition, hits mostly inhibitors. hit rate 12% among 420,000. AID 686979; further: potency means the concentration at half of the fitted maximal effect; on the % scale 0 is the no-effect control and ±100 the full control effect; nearly all actives have a fitted effect of over 55% in size
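Cell growth measured by CellTiter-Glo luminescence after a minimum 48 h, 37 C compound exposure with 20 nM CPT in Tdp1-knockout DT40 cells stably expressing hTDP1, seeded 400/well; qHTS titration format.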
The depositor's hits bear a star; i = inactive; ? = inconclusive; . = not tested or not shown. Unless noted, the call rests on the fitted dose curve; in most records, active means well fitted curve in the direction sought with a large enough effect; inconclusive means small, poorly fitted or top-dose-only effect, or another doubt; inactive means no such curve, though single readings can be large; an effect the other way counts as inactive or inconclusive.

SMILES | DT40 TDP1 no CPT | TGFb SMAD3 inh | IL1B secr inh | HepG2 tox | ASM inhibitor | TDP1 cell CPT
COc1ccc(-c2cn(CCO)nc2-c2ccc(OC)cc2)cc1 | -20.7% | 0.0% | -5.1 | 0.0% | -1.6% | -13.1%
CCOC(=O)C(C)(C)N(Cc1cccc(C)c1)S(=O)(=O)c1ccc(Cl)c([N+](=O)[O-])c1 | 14.6µM* | ? | ? | -114.5% | -6.7% | 23.1µM*
CCOc1ccc(NC(=O)N(Cc2cn(CC)c3ccccc23)C2CCCCCC2)cc1 | 20.6µM* | ? | . | -16.2% | . | 9.2µM*
Cc1nn(C(C)C(=O)NC2CCCCC2)c(=O)c2c1sc1ccccc12 (stereo not given) | ? | -17.6% | . | -17.5% | . | ?
Cc1cccc(CNC(=O)c2cnc3sc(N4CCCCCC4)nn3c2=O)c1 | -8.7% | 0.0% | . | -21.6% | . | -16.2%
COc1ccccc1CN(C)C(=O)c1cc(-c2cccs2)nc2ccccc12 | 16.4µM* | ? | -10.6 | -9.7% | 17.2% | ?
Cc1ccccc1NC(=O)c1c(NC(=O)c2ccccc2)sc2c1CCC2 | -10.8% | 1.5% | . | -0.7% | . | -1.4%
Cc1cc(C(=O)Nc2ccccc2-c2nc(CNC(=O)c3ccccc3Cl)c(C)o2)c(C)o1 | -5.9% | . | . | . | . | 19.2%
N=c1c2c(-c3ccccc3)c(-c3ccccc3)n(Cc3ccco3)c2ncn1Cc1ccccc1 | -9.2% | -4.7% | -14.8 | -23.5% | -0.7% | -26.8%
O=[N+]([O-])c1ccc(Oc2ccc(S(=O)(=O)Nc3ccccc3)cc2)cc1 | 10.3µM* | 3.4% | -72.2* | -23.9% | -4.3% | ?
CCN1CCC(N(Cc2cccc(OC)c2)C(=O)Nc2cccc(C)c2C)CC1 | 23.1µM* | -1.1% | . | -18.9% | . | ?
Fc1cccc(-n2cc(-c3ccccc3)c3c(=S)nc[nH]c32)c1 | 20.6µM* | -27.3% | 21.1 | -23.8% | -3.8% | ?
Nc1nnnn1/N=C/C=C/c1ccccc1 | -3.3% | -20.4% | -2.4 | 6.3% | 0.2% | -3.6%
CCOC(=O)CC(=O)CSc1nc2c(cc1C#N)CCCCC2 | -3.0% | 2.8% | 43.6 | -16.0% | 143.6% | 2.9%
CN=c1scc(C)n1/N=C/c1ccc(O)c(O)c1O | 18.4µM* | ? | ? | -15.6% | -1.9% | 16.4µM*
COc1cccc(-c2nc(S(=O)(=O)c3ccccc3)c(N3CCC(C)CC3)o2)c1 | 8.2µM* | ? | . | 1.1% | . | ?
O=C1c2ccccc2-c2nnc(-c3ccc(O)cc3)cc21 | ? | -2.9% | -23.5 | 2.5% | 2.9% | ?
COc1ccc(NS(=O)(=O)c2cccc(C(=O)Nc3cccc(C(=O)O)c3)c2)cc1 | 5.1% | 0.5% | -7.9 | -4.9% | 8.5% | -18.1%
COc1cccc(CN2CCC2(C)C(=O)Nc2cccc(Oc3ccccc3)c2)c1OC (stereo not given) | 20.6µM* | ? | -20.9 | -2.8% | . | 23.1µM*
O=C(NCC(c1cccs1)N1CCOCC1)C1CCN(S(=O)(=O)c2ccccc2C(F)(F)F)CC1 (stereo not given) | -0.7% | 21.3% | 22.2 | -2.8% | -2.3% | -1.6%
COc1ccc2c(c1)CCCC(Br)C2=O (stereo not given) | 3.26µM* | ? | -66.8* | -10.5% | 2.1% | 5.17µM*
COc1ccc(Nc2oc(-c3ccco3)nc2S(=O)(=O)c2ccc(F)cc2)cc1 | ? | -1.8% | -56.9* | -2.8% | 2.8% | ?
CC(C)NC(=O)c1onc(CSc2ccncc2)c1C(=O)NC(C)C | -8.6% | -6.6% | 23.9 | 5.7% | 1.8% | -9.6%
CCN(C(=O)Cn1c(C(=O)OC)cc2oc3ccccc3c21)c1cccc(C)c1 | 18.4µM* | ? | . | -31.7% | . | 11.6µM*
COc1ccc(C=C2SC(=S)NC2=O)c(OC)c1OC | ? | -4.7% | ? | -14.7% | -10.7% | ?
SMILES | DT40 TDP1 no CPT | TGFb SMAD3 inh | IL1B secr inh | HepG2 tox | ASM inhibitor | TDP1 cell CPT
CCN1CCC(N(Cc2cccc(OC)c2)C(=O)Nc2cccc(C(F)(F)F)c2)CC1 | 20.6µM* | ? | . | 7.08µM* | . | ?
O=C(O)CC(NNC(=O)c1ccccc1)C(=O)Nc1ccc([N+](=O)[O-])cc1 (stereo not given) | 3.2% | -18.5% | 2.3 | -30.8% | -0.3% | 2.1%
COc1ccc(Cn2cnc3c(N)c(C)c(C)cc32)cc1 | -23.8% | 11.7% | -1.3 | 7.7% | -2.6% | 2.8%
Cc1ccc(C(=O)N(CCc2ccccc2)Cc2ccccc2)cc1S(=O)(=O)N1CCCCC1 | 18.4µM* | -4.1% | -16.2 | 11.8% | 2.0% | ?
O=C1CCC/C1=C\c1ccccc1 | -2.3% | 1.6% | 10.2 | 7.4% | 1.3% | -0.5%
CN(C(=O)Cc1csc(-c2ccccc2)n1)c1c(N)n(Cc2ccccc2)c(=O)[nH]c1=O | 0.3% | -18.0% | 8.7 | -4.9% | 4.8% | -1.8%
O=C(CNS(=O)(=O)c1ccccc1)N1CCN(Cc2ccccc2)CC1 | 6.6% | -0.3% | 5.6 | -1.9% | 0.1% | 13.4%
CCn1c(N2CCN(C(=S)NC)CC2)nc2ccccc21 | 1.3% | 25.3% | -6.9 | -1.5% | 3.4% | -24.5%
O=S(=O)(c1ccc(F)cc1)c1nc(-c2ccco2)oc1Nc1ccc(F)cc1 | ? | -3.3% | ? | -7.0% | -0.4% | ?
COc1ccc(CC(=O)N(Cc2ccccc2)c2ccccc2)cc1S(=O)(=O)N1CCOCC1 | 14.6µM* | 12.3% | i | 38.0% | -1.9% | 16.4µM*
CCOC(=O)CCCCC(=O)c1[nH]c(=O)[nH]c1CSc1nc2ccccc2[nH]1 | -7.3% | 1.3% | -90.9* | -11.3% | 1.0% | 2.2%
O=C(c1c(F)cccc1F)N1CCN(c2cccc(C(F)(F)F)c2)CC1 | ? | 0.0% | -28.7 | -7.6% | -0.3% | ?
Cc1c(NC(=O)Cc2ccc(Cl)cc2)cccc1-c1nc2cccnc2s1 | 16.4µM* | 24.0% | . | 12.0% | . | ?
Cc1cc(C(=O)CN2C(=O)NC3(CCCc4sccc43)C2=O)c(C)n1-c1ccccc1 (stereo not given) | -25.3% | 12.3% | ? | -12.7% | -4.2% | ?
